# High-throughput results as filed in PubChem.
# BAZ2B inh = qHTS Assay for Inhibitors of BAZ2B; 4.4% of 360,000 active; AID 504333, 2011; AlphaScreen BAZ2B-H3K14Ac peptide displacement; Potency, µM (top dose mostly 114 µM), for inactives: top-dose activity change, negative = inhibition, actives largely listed as inhibitors; Bromodomain adjacent to zinc finger domain protein 2B (Homo sapiens), Q9UIF8; also: % is scaled to controls: 0 for no effect and ±100 for the full control effect; nearly all actives have a fitted effect of over 60% in size
#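 Protein-peptide AlphaScreen: BAZ2B 50 nM, b-H3K14Ac 50 nM, 1x PBS pH 7.4 + 0.01% Tween-20. Preincubation 30 min RT; cpd 30 min RT (top 110 uM); beads 20 min RT, light-protected.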
# L3MBTL1 inh = qHTS Assay for the Inhibitors of L3MBTL1 | Lethal(3)malignant brain tumor-like protein 1 (Homo sapiens), Q9Y468 | AlphaScreen L3MBTL1–H3K9me1 peptide binding | Potency, µM (series often up to 57.1 µM), for the others: at the highest dose activity, negative = inhibition, usual class: inhibitors | 0.66% of 230,000 active | AID 485360, 2010; also: % is scaled to controls: 0 for no effect and ±100 for the full control effect; nearly all actives have a fitted effect of over 60% in size
#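 Read-out is AlphaScreen signal from streptavidin donor and nickel chelate acceptor beads (10 ug/mL final each) bridging L3MBTL1 (50 nM) and biotinylated K9-monomethylated H3(1-15) peptide (75 nM), after 30 min compound exposure at room temperature.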
# G9a inh = qHTS Assay for Inhibitors of Histone Lysine Methyltransferase G9a; G9a H3K9 monomethylation, AlphaScreen, 2 h; AID 504332, 2011; 8.8% of 350,000 active; Potency, µM (highest dose often 102 µM), for inactives: at the highest dose activity, negative = inhibition, actives largely listed as inhibitors; Histone-lysine N-methyltransferase EHMT2 (Homo sapiens), Q96KQ7; also: % is scaled to controls: 0 for no effect and ±100 for the full control effect; nearly all actives have a fitted effect of over 75% in size
#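 G9a (20 nM) was preincubated 15 min with compound, then reacted 2 h at room temperature with 500 nM biotin-H3K9 peptide and 20 µM SAM. Monomethyl-H3K9 detected by AlphaScreen using anti-H3K9me1 antibody.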
# HP1b binding inh = HTS for Inhibitors of HP1-beta Chromodomain Interactions with Methylated Histone Tails; AlphaScreen HP1-beta / biotin-H3K9me3 peptide binding; Potency, µM (series often up to 114 µM), without a hit: at the highest dose activity change, negative = inhibition, usual class: inhibitors; 0.56% of 390,000 active; AID 540317, 2011; also: nearly all actives have a fitted effect of over 70% in size
#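 HP1-beta protein (50 nM final) preincubated 30 min at room temperature with biotinylated H3(1-18)K9me3 peptide (50 nM) in PBS pH 7.4, 0.01% Tween-20, then compound added for 30 min. AlphaScreen streptavidin donor/nickel chelate acceptor beads (10 ug/mL final), 30 min dark, luminescence read.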
# Sfp PPTase inh = qHTS Assay for Inhibitors of Bacillus subtilis Sfp phosphopantetheinyl transferase (PPTase). Biochemical Sfp PPTase activity, qHTS. Potency, µM, inactives show largest response in the series, negative = inhibition, usual class: inhibitors. 3.5% of 310,000 active. AID 1490, 2009;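 also: the enzyme is Sfp with the accession as filed and its product quenches rhodamine fluorescence; 0% = enzyme reaction without inhibitor and -100% = no enzyme wells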
#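 Step 1, compound plus 15 nM Sfp-PPTase, 15 min, room temperature. Step 2, add rhodamine-CoA (5 uM) and BHQ-2-YbbR (12.5 uM). Step 3, read 525/598 nm fluorescence at 0 and 30 min.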
# JMJD2A Tudor = qHTS Assay for Inhibitors of JMJD2A-Tudor Domain | Lysine-specific demethylase 4A (Homo sapiens), O75164 | AlphaScreen JMJD2A-Tudor / H3K4me3 peptide binding | Potency, µM (highest dose often 114 µM), for the others: at the top dose activity change, negative = inhibition, actives largely listed as inhibitors | 4.4% of 390,000 active | AID 504339, 2011; also: % is scaled to controls: 0 for no effect and ±100 for the full control effect; nearly all actives have a fitted effect of over 50% in size
# * = called active by the depositor; ? = inconclusive; . = not tested or not shown; [ ] = another dose, or the depositor's remark. This is a sample that favours compounds with a hit; in the whole collection about 12% have one here. Calls follow the shape of the dose curve; as a rule, active = well fitted curve in the direction sought with a large enough effect; inconclusive = small, poorly fitted or top-dose-only effect, or another doubt; inactive = no such curve, though single readings can be large; an effect the other way counts as inactive or inconclusive. Potency is read from the fitted curve at half-maximal effect.
SMILES,BAZ2B inh,L3MBTL1 inh,G9a inh,HP1b binding inh,Sfp PPTase inh,JMJD2A Tudor
CC(=O)Nc1ccc(S(=O)(=O)N2C(C)CCCC2C)cc1 (stereo unspecified),-31%,.,56µM*,25%,8%,-13%
COc1cc(-c2nc(-c3ccccc3)c(-c3cccs3)[nH]2)cc(OC)c1O,50µM*,.,-6%[12.7 µM],?,1%,45µM*
CC1CCN(C(=S)c2cn(Cc3ccccc3F)c3ccccc23)CC1,?,-6%,-8%[59 µM],?,-5%,?
CCNC(=O)N(C)C[C@H]1N[C@@](C)(C(=O)OC)[C@H]2C(=O)N(C)C(=O)[C@@H]12,.,-1%,.,27%,.,89µM*
CCCC(c1nnnn1CS(=O)(=O)c1ccc(C)cc1)N1CCN(C2CCCC2)CC1 (stereo unspecified),-25%,.,50µM*,-14%,10%,?
COc1ccc(C(=O)C2CCCN(C(=O)CSC)C2)cc1OC (stereo unspecified),3%,2%,71µM*,30%,7%,-11%
Clc1ccc(C2CC(c3ccccc3)Nc3ncnn32)cc1 (stereo unspecified),4%,-3%,-3%[59 µM],25%,4%,-13%
Cc1cccc(C)c1NC(=O)NC1(C(=O)N2CCCC2)CCCCC1,-9%,.,2%,20%,9%,-3%
CC1(c2ccc(OC(F)F)cc2)NC(=O)N(/N=C/c2c(O)ccc3ccccc23)C1=O (stereo unspecified),-28%,-1%,?,0%,9%,?
COCc1c(C(=O)NCCOc2ccc(Cl)cc2)oc2ccccc12,43%,20%,26%[2.33 µM],111%,.,50%
Cc1cc(C)c2c(CN3CCN(Cc4ccccc4)CC3)cc(=O)oc2c1C,?,.,50µM*,16%,-7%,?
CCOc1ccc(CCNC(=O)c2ccc(-n3c(C)cc4c3CCC(C)C4)cc2)cc1OCC (stereo unspecified),-11%,.,-13%[59 µM],21%,.,-18%
O=C(N/N=C/c1oc(O)c2ccccc12)c1ccccc1,-16%,6%,11µM*,38%,13%,-8%
CC(=O)Nc1ccc(N2CCN(C(=O)c3cccs3)CC2)cc1,9%,4%,8%,26%,20%,-7%
CCSc1nccc(-c2nn(-c3ccc(C)cc3)ccc2=O)n1,-1%,.,79µM*,52%,7%,5%
CCOc1ccc(CCNC(=O)COC(=O)c2cccc(S(=O)(=O)N3CCCC3)c2)cc1OCC,7%,-2%,-35%,18%,.,-6%
COc1cc(NC(C)CCCNC(C)C)c2ncccc2c1OC (stereo unspecified),.,.,.,?,.,0.89µM*
O=C(O)COc1ccc(-c2nccc(-c3ccccn3)n2)cc1,79µM*,-12%,?,?,?,-34%[11.4 µM]
COC(=O)c1cc(O)cc(OC)c1C(=O)c1c(O)cc(C)cc1O,-28%,.,21%[12.7 µM],-11%,17%,?
Cc1ccc2occ(/C=N/NC(=O)c3ccncc3)c(=O)c2c1,-4%,.,.,63%,12%,-14%
COc1ccc(NC(=O)Nc2c(C)n(C)n(-c3ccccc3)c2=O)cc1OC,-13%,.,3%,14%,11%,-8%
CCC1=NN2C(=N)/C(=C/c3ccc(OS(=O)(=O)c4ccccc4)cc3)C(=O)N=C2S1,-5%,.,.,5%,-9%,-31%
CC(NC(=O)CSC(=S)N(C)C)C12CC3CC(CC(C3)C1)C2 (stereo unspecified),0%,-3%,6%,7%,-1%,3%
COc1ccc(N2CCN(c3nc(Cl)nc(Nc4ccc(F)cc4)n3)CC2)cc1,?,-6%,10µM*,30%,-4%,-11%
CCOC(=O)C1Cc2cc3c(cc2C1=O)CC(C(=O)OCC)C3=O (stereo unspecified),-27%,-2%,35µM*,.,10%,.
SMILES,BAZ2B inh,L3MBTL1 inh,G9a inh,HP1b binding inh,Sfp PPTase inh,JMJD2A Tudor
Cc1nc(NCCO)c2nc(-c3ccccc3)n(CCCN(C)C)c2n1,.,.,.,.,38%,.
CCCc1n[nH]c(=S)n1Cc1ccco1,6%,.,?,30%,?,5µM*
CC(C)[C@H](NC(=O)OC(C)(C)C)[C@@H](O)CC(=O)OC(C)(C)C,.,.,.,.,30%,.
CCOC(=O)Cn1c2c(c(=N)c3c1CCC3)CCCC2,4%,4%,23%,28%,-5%,7%
COc1ccc(-c2ccc(/C=C3/C(=N)N4C(C)=CSC4=NC3=O)o2)c([N+](=O)[O-])c1,?,-1%,7.1µM*,-30%,13%,?
COc1ccc(-n2nc([N+](=O)[O-])c(=NCCc3ccc(Cl)cc3)n2O)cc1,-10%[57.1 µM],-11%,11%,-7%,10%,-32%
CC(C)OP(=O)(c1ccc(N(C)C)cc1)C(O)c1ccc(N(C)C)cc1 (stereo unspecified),-12%,.,16%[0.501 µM],11%,10%,4.5µM*
CN1CCN(CCOCCOc2c(Cl)cc(Cl)cc2Cl)CC1,.,.,.,2%,.,-27%
CCOC(=O)N1CCN(S(=O)(=O)N2CCCC(C(=O)NCc3cc(OC)ccc3OC)C2)CC1 (stereo unspecified),-1%,.,9%[59 µM],22%,.,-3%
O=C1C=C(c2ccc(C(=O)O)cc2)C[C@@H](c2ccc(F)cc2)C1,.,9%,.,42%,.,-14%
COc1ccc(CN2C[C@H](C)[C@@H](CC(=O)NCc3ccccc3)C2=O)cc1,1%[57.1 µM],3%,50µM*,4%,9%,-10%
O=C(Nc1ccc(F)cc1)C(=O)c1c(O)[nH]c2ccc([N+](=O)[O-])cc12,?,-2%,32µM*,-17%,?,?
O=C(C1=C(O)C(=O)N(CCN2CCOCC2)C1c1ccc(Br)cc1)c1cc2ccccc2o1 (stereo unspecified),?,.,?,29%,7%,6%
CC(C)CCNC(=O)CCCc1ccccc1,3%,1%,15%[59 µM],33%,-2%,1%
CN1CCN(C(=O)c2cc3c(ccc4ccccc43)oc2=O)CC1,-32%,5%,50µM*,36%,-1%,-10%
O=C(O)CCN1C(=O)/C(=C\c2ccc(-c3nc4ccccc4s3)o2)SC1=S,?,.,?,18µM*,45µM*,4µM*
Cc1cccc(C(=O)OCC(=O)Nc2ccc(N3CCCCC3)cc2)c1O,-33%,.,?,26%,3%,-7%
CC(C)(C)C1CCc2[nH]nc(C(=O)O)c2C1 (stereo unspecified),?,-7%,-18%[59 µM],0%,14%,?
